Measured values from PubChem BioAssay.
Records with an inconclusive call do not appear. The source made the active and inactive calls. Unless noted, how the calls were made is not given here.

Key:
[1] = rapamycin-like changes in RPL19A-GFP expression – cell-based, S. cerevisiae, multiplex flow cytometry, primary screen (AID 1862; in the data active means percent of DMSO control GFP below about 86%;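 further: lower values mimic rapamycin by blocking the RPL19A rise seen in DMSO cells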); conditions: S. cerevisiae RPL19A-GFP strain, flow cytometry fluorescence, 3 h; at 10 µM; stronger effect = lower value
[2] = TOR pathway GLN3 branch reporter MEP2-GFP changes – S. cerevisiae, multiplex flow cytometry, primary screen (AID 1867;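 active means GFP response, as percent of the DMSO control, above the screen-wide mean plus 3 SD, about 139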;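 further: median GFP channel fluorescence of barcode-gated MEP2-GFP cells measured by flow cytometry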); conditions: S. cerevisiae MEP2-GFP strain, 3 h, at 10 µM, stronger effect = higher value
[3] = TOR pathway RTG branch CIT2 reporter changes – S. cerevisiae, GFP fusion, multiplex flow cytometry, primary screen (AID 1870;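 active means percent response above a set limit, the screen-wide mean plus 3 SD, cut at about 130% in these data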;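 further: barcoded CIT2-GFP strain pooled with four other GFP strains with rapamycin as positive control; median GFP fluorescence per well over plate mean of DMSO wells so 100% = DMSO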); conditions: S. cerevisiae CIT2-GFP expression, 3 h, at 10 µM, stronger effect = higher value
[4] = TOR pathway LAP4-GFP level changes – S. cerevisiae, multiplex flow cytometry, primary screen (AID 1873;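 active means GFP signal, as percent of the solvent control, above the screen mean plus 3 SD, about 149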); conditions: S. cerevisiae LAP4-GFP expression, 3 h, at 10 µM, stronger effect = higher value
[5] = reduced mouse 2C T cell binding to pMHC/ICAM-1 vesicles – MLPCN validation set, flow cytometry, LFA-1/ICAM-1 modulator project, pilot screen (AID 2523;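 active means response below a set limit, under 55% cells CD8-positive and vesicle-bound, and CD8 cells' 90th-percentile brightness under 279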;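 on vesicle binding response: mean PE anti-B7-1 fluorescence of CD8+ cells relative to row control; 100% = QL9-loaded vesicles with DMSO vehicle in the same plate row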); conditions: 2C mouse CD8+ T cells, at 7 µM, stronger effect = lower value; double positive events: measured here: CD8+/vesicle+ event percentage
[6] = biological target: Integrin beta-1 (Homo sapiens) + Integrin alpha-4 (Homo sapiens) (UniProt P13612+P05556); test: alpha4beta1 integrin LIBS antibody binding reduction – U937 cells, HUTS-21 mAb, flow cytometry, validation set, VLA-4 allosteric modulator project, pilot screen (AID 2674;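 active means inhibition above 50%, about 3 SD of the validation set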;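 further: antibody binding induced by the VLA-4 ligand LDV present at three times its Kd; 0% = LDV ligand with antibody and no compound and 100% = antibody without LDV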); conditions: HUTS-21 LIBS mAb binding, at 6.7 µM, stronger effect = higher value
[7] = calorie-restriction mimetic ROS inhibitors, yeast – validation compound set, pilot screen (AID 2706;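 active means superoxide response below 65% of plate, a cut near 3 SD across the whole screen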;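 further: yeast exposed to compound for one week at 30 degrees C before staining; 100% = mean of all compound wells on the same plate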); conditions: S. cerevisiae aging, superoxide DHE fluorescence; at 10 µM; stronger effect = lower value
[8] = biological target: Beta-adrenergic receptor kinase 1 (Homo sapiens) (UniProt P25098); test: GRK2 binders displacing RNA aptamer, biochemical, validation, human GRK2, bead flow cytometry (AID 488806;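 active means aptamer binding inhibition above 30%, about 3 SD of noise from non-fluorescent compounds; inactive means inhibition at or below 30%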); conditions: bead-bound GRK2, FAM-aptamer displacement, at 10 µM, stronger effect = higher value
[9] = biological target: AP-2 complex subunit beta (Homo sapiens) (UniProt P63010); test: beta-arrestin/AP2 interaction blockers – biochemical, validation set, GST-AP2 beads, flow cytometry, pilot screen (AID 504541;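 active means inhibition above 54%, about 3 SD of non-fluorescent compounds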;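 further: AP2 carries R879A mutation and is captured from E. coli lysate; bead-bound FITC arrestin peptide fluorescence measuring arrestin peptide binding to AP2; 0% = DMSO wells and 100% = excess unlabeled arrestin peptide control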); conditions: FITC arrestin peptide, at 10 µM, stronger effect = higher value
[10] = cytosolic pH regulators acting via V-ATPase – S. cerevisiae, pHLuorin, HTS validation (AID 504600; in the data active means response above about 15%;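 further: plate controls were DMSO for no effect and reference compound for full effect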); conditions: V-ATPase proton transport, at 10 µM, stronger effect = higher value
[11] = test system: anti-desmoglein-3 scFv antibody binding to human DSG3; test: blockers of pathogenic pemphigus antibody–desmoglein-3 binding – biochemical, validation compound set, bead-based, flow cytometry, pilot screen (AID 588368;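 active means binding below the plate cutoff, the plate median minus 3 SD, with a reading above zero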;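 further: signal is the median channel fluorescence of bead-bound GFP antibody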); conditions: Protein G beads, DSG3-Fc, scFv-GFP binding, at 10 µM, stronger effect = lower value
[12] = test system: Botulinum neurotoxin type F light chain protease (Clostridium botulinum); test: Clostridium botulinum type F light chain protease inhibitors, microsphere substrate cleavage, validation (AID 588459); conditions: multiplex microsphere protease substrate cleavage assay, flow cytometry; at 10 µM; stronger effect = higher value
[13] = biological target: Botulinum neurotoxin type A (Clostridium botulinum) (UniProt P0DPI0); test: BoNT/A light chain protease inhibitors, biochemical, multiplex microsphere flow cytometry, validation set (AID 588460); conditions: at 10 µM, stronger effect = higher value
[14] = biological target: Lethal factor (Bacillus anthracis) (UniProt P15917); test: Bacillus anthracis lethal factor inhibition, microsphere flow cytometry protease assay, validation at 10 µM (AID 588461); conditions: multiplex microsphere protease cleavage assay, stronger effect = higher value
[15] = Nile Red efflux blockade in pump-expressing yeast – validation compound set, multiplex, phenotypic, pilot screen (AID 588506;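 active means efflux inhibition above 0.42, the validation set average plus 4 SD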;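 further: Nile Red retained in cells so higher fluorescence means more efflux inhibition; 0 = negative control wells and 1 = enniatin B 25 µM full block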); conditions: S. cerevisiae pump-expressing triplex, Nile Red efflux flow cytometry; at 10 µM; stronger effect = higher value
[16] = biological target: ATP-binding cassette sub-family B member 6 (Homo sapiens) (UniProt Q9NP58); test: blockers of ABCB6-driven porphyrin uptake – K562-ABCB6 cells, flow cytometry, validation set, pilot screen (AID 588550;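 active means inhibition above the screen-wide mean plus 3 SD, about 51%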;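 further: 0% = DMSO wells and 100% = benzethonium chloride 70 µM positive control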); conditions: K562-ABCB6 porphyrin accumulation, 1 h, at 10 µM, stronger effect = higher value
[17] = AML differentiation inducers, ER-HoxA9 marrow cells – cell-based, GFP/MAC1 double positive, flow cytometry, validation set, primary screen (AID 588685;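 active means differentiation response of at least 50%, scaled between solvent and reference control, from cells with both markers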;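 further: compound exposure lasts four days before antibody staining and flow analysis; 0% = DMSO wells and 100% = 5 µM fulvestrant positive control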); conditions: stronger effect = higher value

ATP-binding cassette sub-family B member 6 (Homo sapiens), sequence (Q9NP58 whole entry, looked up): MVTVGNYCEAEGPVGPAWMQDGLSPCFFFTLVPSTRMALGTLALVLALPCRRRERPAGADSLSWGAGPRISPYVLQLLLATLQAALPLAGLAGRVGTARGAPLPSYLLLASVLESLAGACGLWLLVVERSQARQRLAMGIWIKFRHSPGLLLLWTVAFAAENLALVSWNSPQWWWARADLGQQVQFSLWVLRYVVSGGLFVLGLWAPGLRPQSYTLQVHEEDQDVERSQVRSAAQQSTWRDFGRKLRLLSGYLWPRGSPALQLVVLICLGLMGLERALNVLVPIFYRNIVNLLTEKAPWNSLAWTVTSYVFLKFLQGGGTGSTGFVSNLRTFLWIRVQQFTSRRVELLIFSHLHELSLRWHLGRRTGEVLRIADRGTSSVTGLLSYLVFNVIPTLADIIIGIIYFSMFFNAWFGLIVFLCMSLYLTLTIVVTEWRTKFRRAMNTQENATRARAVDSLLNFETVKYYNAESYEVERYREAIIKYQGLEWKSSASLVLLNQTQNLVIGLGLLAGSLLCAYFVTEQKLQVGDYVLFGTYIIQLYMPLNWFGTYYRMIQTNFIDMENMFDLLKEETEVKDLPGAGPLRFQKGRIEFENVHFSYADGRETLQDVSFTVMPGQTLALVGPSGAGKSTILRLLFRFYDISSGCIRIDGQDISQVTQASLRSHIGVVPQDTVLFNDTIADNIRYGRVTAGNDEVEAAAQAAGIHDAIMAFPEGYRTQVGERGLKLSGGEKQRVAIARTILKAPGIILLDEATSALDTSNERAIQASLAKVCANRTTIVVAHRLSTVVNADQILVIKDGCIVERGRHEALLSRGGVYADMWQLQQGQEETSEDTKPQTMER
Beta-adrenergic receptor kinase 1 (Homo sapiens), sequence (P25098 whole entry, looked up): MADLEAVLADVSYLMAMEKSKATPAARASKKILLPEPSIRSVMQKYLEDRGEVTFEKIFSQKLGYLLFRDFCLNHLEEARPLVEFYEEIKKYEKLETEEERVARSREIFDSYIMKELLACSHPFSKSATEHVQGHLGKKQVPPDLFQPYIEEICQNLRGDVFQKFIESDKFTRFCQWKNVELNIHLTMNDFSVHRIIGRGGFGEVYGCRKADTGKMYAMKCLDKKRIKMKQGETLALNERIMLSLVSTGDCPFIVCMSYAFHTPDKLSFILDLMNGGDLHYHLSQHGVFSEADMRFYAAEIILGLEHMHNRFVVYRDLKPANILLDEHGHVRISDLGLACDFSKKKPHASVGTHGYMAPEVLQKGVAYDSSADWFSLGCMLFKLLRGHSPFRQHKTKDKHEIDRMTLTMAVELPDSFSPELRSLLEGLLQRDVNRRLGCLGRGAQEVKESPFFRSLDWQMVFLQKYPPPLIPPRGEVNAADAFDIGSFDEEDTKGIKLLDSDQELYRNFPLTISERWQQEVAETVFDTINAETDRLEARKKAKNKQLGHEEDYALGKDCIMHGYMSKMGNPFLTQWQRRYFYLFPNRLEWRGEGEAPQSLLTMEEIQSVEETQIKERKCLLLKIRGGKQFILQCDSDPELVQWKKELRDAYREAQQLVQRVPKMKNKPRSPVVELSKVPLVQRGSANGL
Lethal factor (Bacillus anthracis), sequence (P15917 whole entry, looked up): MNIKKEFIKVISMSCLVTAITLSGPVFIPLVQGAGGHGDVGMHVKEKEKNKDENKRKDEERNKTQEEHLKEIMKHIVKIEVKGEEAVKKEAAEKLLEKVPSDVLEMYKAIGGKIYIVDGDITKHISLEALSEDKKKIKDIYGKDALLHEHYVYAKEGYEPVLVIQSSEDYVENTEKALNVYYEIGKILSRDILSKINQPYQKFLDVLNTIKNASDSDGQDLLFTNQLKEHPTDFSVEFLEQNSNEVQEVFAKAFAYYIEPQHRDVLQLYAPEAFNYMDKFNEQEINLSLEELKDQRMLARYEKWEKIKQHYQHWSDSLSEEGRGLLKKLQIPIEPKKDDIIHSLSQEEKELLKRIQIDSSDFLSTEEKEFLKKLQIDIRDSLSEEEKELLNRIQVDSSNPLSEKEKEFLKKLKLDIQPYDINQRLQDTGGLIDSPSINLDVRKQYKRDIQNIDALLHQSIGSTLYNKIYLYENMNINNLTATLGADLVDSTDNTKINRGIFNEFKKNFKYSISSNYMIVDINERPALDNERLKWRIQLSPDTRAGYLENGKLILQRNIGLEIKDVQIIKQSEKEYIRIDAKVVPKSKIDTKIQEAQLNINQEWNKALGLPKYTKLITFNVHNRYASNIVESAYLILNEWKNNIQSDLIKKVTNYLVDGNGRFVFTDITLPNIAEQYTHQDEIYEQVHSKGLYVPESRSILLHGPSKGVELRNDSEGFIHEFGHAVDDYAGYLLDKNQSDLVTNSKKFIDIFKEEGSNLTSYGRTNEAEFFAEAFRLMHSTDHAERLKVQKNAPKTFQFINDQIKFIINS
Botulinum neurotoxin type A (Clostridium botulinum), sequence (P0DPI0 whole entry, looked up): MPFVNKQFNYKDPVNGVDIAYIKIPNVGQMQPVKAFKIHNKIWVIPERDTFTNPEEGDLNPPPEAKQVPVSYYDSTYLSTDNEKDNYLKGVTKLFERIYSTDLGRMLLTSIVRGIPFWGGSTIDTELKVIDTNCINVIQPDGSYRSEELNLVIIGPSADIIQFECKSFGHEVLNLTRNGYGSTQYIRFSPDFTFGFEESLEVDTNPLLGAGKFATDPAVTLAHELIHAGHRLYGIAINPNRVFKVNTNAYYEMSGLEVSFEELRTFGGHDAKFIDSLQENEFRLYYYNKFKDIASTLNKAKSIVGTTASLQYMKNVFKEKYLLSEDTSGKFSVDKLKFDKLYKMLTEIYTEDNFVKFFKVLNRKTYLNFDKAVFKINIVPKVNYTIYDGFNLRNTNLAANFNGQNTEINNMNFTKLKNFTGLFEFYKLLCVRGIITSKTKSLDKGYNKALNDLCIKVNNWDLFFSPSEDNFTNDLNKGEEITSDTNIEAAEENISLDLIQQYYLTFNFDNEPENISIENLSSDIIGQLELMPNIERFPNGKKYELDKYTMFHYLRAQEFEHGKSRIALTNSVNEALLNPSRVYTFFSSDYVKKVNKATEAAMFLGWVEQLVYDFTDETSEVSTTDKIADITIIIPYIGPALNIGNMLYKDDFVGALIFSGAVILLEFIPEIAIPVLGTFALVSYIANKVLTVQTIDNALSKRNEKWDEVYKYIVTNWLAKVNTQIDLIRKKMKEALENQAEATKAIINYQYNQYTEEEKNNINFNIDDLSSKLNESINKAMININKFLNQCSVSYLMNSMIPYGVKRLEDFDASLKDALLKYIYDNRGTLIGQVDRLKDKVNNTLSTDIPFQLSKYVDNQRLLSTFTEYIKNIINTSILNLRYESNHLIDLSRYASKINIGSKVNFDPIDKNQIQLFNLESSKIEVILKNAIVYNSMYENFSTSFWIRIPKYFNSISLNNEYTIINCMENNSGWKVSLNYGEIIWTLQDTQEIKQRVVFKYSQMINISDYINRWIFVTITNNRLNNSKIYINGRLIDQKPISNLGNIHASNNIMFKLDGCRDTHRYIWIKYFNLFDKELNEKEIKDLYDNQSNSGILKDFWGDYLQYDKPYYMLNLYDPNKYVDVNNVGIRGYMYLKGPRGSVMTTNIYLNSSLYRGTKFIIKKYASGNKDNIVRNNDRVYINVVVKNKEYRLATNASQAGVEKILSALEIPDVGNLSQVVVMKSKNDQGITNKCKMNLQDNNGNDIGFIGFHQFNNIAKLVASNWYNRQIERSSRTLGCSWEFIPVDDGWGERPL
AP-2 complex subunit beta (Homo sapiens), sequence (P63010 whole entry, looked up, one chain of several): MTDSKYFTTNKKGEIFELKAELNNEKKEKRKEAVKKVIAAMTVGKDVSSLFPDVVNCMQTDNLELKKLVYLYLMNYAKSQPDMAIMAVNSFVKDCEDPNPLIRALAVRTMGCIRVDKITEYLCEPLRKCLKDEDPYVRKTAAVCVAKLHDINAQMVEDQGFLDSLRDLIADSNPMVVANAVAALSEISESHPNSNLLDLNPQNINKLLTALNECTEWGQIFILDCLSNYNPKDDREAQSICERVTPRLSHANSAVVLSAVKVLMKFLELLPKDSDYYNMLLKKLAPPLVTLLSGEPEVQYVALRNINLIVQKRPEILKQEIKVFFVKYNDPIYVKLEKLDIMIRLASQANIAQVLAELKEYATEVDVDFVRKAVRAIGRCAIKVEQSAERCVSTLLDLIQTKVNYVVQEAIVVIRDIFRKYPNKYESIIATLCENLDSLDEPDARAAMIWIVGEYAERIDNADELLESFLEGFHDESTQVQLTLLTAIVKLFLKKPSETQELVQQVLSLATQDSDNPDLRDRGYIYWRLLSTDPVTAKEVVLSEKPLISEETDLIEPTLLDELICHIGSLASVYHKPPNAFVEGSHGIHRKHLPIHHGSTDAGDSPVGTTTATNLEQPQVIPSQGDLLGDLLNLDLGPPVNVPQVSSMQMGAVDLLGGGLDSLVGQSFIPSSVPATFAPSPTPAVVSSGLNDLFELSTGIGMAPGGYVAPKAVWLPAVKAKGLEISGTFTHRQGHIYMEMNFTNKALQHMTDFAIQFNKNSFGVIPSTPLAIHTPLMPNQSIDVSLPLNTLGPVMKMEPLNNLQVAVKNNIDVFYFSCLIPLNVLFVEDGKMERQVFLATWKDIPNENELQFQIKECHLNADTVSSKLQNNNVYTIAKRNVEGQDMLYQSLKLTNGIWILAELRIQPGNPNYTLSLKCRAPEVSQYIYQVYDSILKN

| Compound | percent of DMSO control GFP [1] | GFP response vs DMSO [2] | percent response of DMSO control [3] | GFP response vs DMSO [4] | double positive events [5] | vesicle binding response [5] | inhibition [6] | superoxide response (% of plate) [7] | aptamer binding inhibition [8] | inhibition [9] | response [10] | binding (% of control) [11] | inhibition [12] | inhibition [13] | inhibition [14] | efflux inhibition (fraction of control) [15] | inhibition [16] | differentiation response [17] |
| --- | --- | --- | --- | --- | --- | --- | --- | --- | --- | --- | --- | --- | --- | --- | --- | --- | --- | --- |
| CN(C)[C@@H]1C(=O)C(C(N)=O)=C(O)[C@@]2(O)C(=O)C3=C(O)c4c(O)cccc4[C@@](C)(O)[C@H]3[C@H](O)[C@@H]12 | 102% (inactive) | 98.9% (inactive) | 105% (inactive) | 97.4% (inactive) | 56.9% | 155% (inactive) | 6.29% (inactive) | 99.8% (inactive) | 26% (inactive) | 34.2% (inactive) | 4.02% (inactive) | 87.9% (inactive) | -9.4% (inactive) | -5.3% (inactive) | -12.6% (inactive) | -0.31 (inactive) | 3% (inactive) | -18% (inactive) |
| NCCc1c[nH]c2ccc(F)cc12 | 98.2% (inactive) | 103% (inactive) | 107% (inactive) | 106% (inactive) | 59.2% | 77.4% (inactive) | 18.3% (inactive) | 93.9% (inactive) | -1% (inactive) |  | 6.8% (inactive) | 104% (inactive) | -3.3% (inactive) | -0.7% (inactive) | -4.9% (inactive) | -0.44 (inactive) | 2% (inactive) | 5.73% (inactive) |
| COc1ccc2c(c1)CC1(CN2C)C(=O)NC(=O)N(CCc2ccccc2)C1=O (stereo not drawn) | 101% (inactive) | 98.3% (inactive) | 96.6% (inactive) | 88.1% (inactive) | 65.8% | 263% (inactive) | -3.57% (inactive) |  | -3% (inactive) | -4.29% (inactive) | 1.95% (inactive) | 104% (inactive) | 3.8% (inactive) | 1.1% (inactive) | -1.5% (inactive) | -0.07 (inactive) | 27% (inactive) | 27.6% (inactive) |
| Cc1cccc(C)c1NC1=NCCCS1 | 94.7% (inactive) | 104% (inactive) | 94.9% (inactive) | 91.3% (inactive) | 62.8% | 180% (inactive) | 13.8% (inactive) | 97.2% (inactive) | 2% (inactive) | 15.3% (inactive) | 1.52% (inactive) | 102% (inactive) | -2.3% (inactive) | -0.6% (inactive) | 1.9% (inactive) | 0.18 (inactive) | 5% (inactive) | -9.89% (inactive) |
| C[C@H]1CCC[C@H](O)CCCCCc2cc(O)cc(O)c2C(=O)O1 | 104% (inactive) | 94.8% (inactive) | 106% (inactive) | 87.3% (inactive) | 52.7% | 191% (inactive) | -7.7% (inactive) | 106% (inactive) | -4% (inactive) | -16.7% (inactive) | 3% (inactive) | 106% (inactive) | 0.3% (inactive) | -0.8% (inactive) | -4.3% (inactive) | -0.28 (inactive) | 9% (inactive) | -34.1% (inactive) |
| CCNC(=S)N(C)CCc1cc2c(c(OC)c1C=C1C(=O)N(C)C(=O)N(C)C1=O)OCO2 | 98.1% (inactive) | 95.9% (inactive) | 91% (inactive) | 96.4% (inactive) | 62.5% | 168% (inactive) | 15.6% (inactive) | 89.1% (inactive) | 4% (inactive) | 27.6% (inactive) | -7.44% (inactive) | 100% (inactive) | 1.8% (inactive) | 1.4% (inactive) | 1.3% (inactive) | -0.16 (inactive) | -16% (inactive) | 6.26% (inactive) |
| [N-]=[N+]=NC1C[C@H](n2ccc(=O)[nH]c2=O)O[C@@H]1CO (stereo partly drawn) | 101% (inactive) | 99.9% (inactive) | 106% (inactive) | 101% (inactive) | 56.5% | 185% (inactive) | 9.09% (inactive) | 97.1% (inactive) | -2% (inactive) | 42% (inactive) | -3.04% (inactive) | 97.7% (inactive) | 0.8% (inactive) | -1.5% (inactive) | -5.9% (inactive) | 0.03 (inactive) | 6% (inactive) | -21.2% (inactive) |
| Cc1cc(Cl)ccc1OCC(=O)O | 96.8% (inactive) | 93.8% (inactive) | 109% (inactive) | 105% (inactive) | 60.3% | 188% (inactive) | 7.22% (inactive) | 108% (inactive) | -4% (inactive) | -8.4% (inactive) | -14.2% (inactive) | 111% (inactive) | -6.1% (inactive) | -0.1% (inactive) | 2.4% (inactive) | -0.35 (inactive) | 10% (inactive) | -24.4% (inactive) |
| O=C(CCCN1CCC2(CC1)C(=O)NCN2c1ccccc1)c1ccc(F)cc1 | 98.9% (inactive) | 95.7% (inactive) | 102% (inactive) | 110% (inactive) | 62.6% | 187% (inactive) | 8.25% (inactive) | 85.3% (inactive) | -1% (inactive) | -9.7% (inactive) | 1.45% (inactive) | 103% (inactive) |  |  | 0.5% (inactive) | 0.12 (inactive) | -1% (inactive) | 3.88% (inactive) |
